# Data from the supplement of paper PMC6555819.
# Tests used:
# Experiment in all cases: PBM binding z-score (relative to random genomic background probes); higher = stronger binding; sequences stand for … in GC…GCGATTGACAGCGTAGAATGAAGG
# [1] = system: FXR:RXRa (NR concentration 270 nM, RXRa partner concentration 90 nM)
# How it was run: (§1)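 Scanned fluorescence from custom Agilent 4×180K protein-binding microarrays was regression-normalized. Binding z-scores use random background probes as reference. Ligand-free nuclear receptor dimers were incubated on the arrays for 1 h and detected with antibodies against each partner (one per run).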
# [2] = system: LXRa:RXRa (NR concentration 270 nM, RXRa partner concentration 90 nM)
# How it was run: as §1
# [3] = system: LXRa homodimer (NR concentration 270 nM)
# How it was run: as §1
# [4] = system: LXRb:RXRa (NR concentration 270 nM, RXRa partner concentration 90 nM)
# How it was run: as §1
# [5] = system: LXRb homodimer (NR concentration 270 nM)
# How it was run: as §1
# [6] = system: PPARa:RXRa (NR concentration 270 nM, RXRa partner concentration 90 nM)
# How it was run: as §1
# [7] = system: PPARg:RXRa (NR concentration 180 nM, RXRa partner concentration 90 nM)
# How it was run: as §1
# [8] = system: PPARg:RXRa 270nM:90nM, anti-RXR (NR concentration 270 nM, RXRa partner concentration 90 nM)
# How it was run: as §1
# [9] = system: PPARg:RXRa 30nM:10nM, anti-RXR (NR concentration 30 nM, RXRa partner concentration 10 nM)
# How it was run: as §1
# [10] = system: PPARg:RXRa 90nM:30nM, anti-RXR (NR concentration 90 nM, RXRa partner concentration 30 nM)
# How it was run: as §1
Sequence,PBM binding z-score [1],PBM binding z-score [2],PBM binding z-score [3],PBM binding z-score [4],PBM binding z-score [5],PBM binding z-score [6],PBM binding z-score [7],PBM binding z-score [8],PBM binding z-score [9],PBM binding z-score [10]
CCAGACAGGAGAGAAGGTAACTCAGCCTCGATTA,-0.282,-0.227,-0.0445,0.0989,0.0914,-0.133,0.348,-0.148,0.0221,-0.398
CAAACTAGGTCACAGAGGTCAATGTCCGTGCGTA,6.85,6.22,6.83,6.14,1.81,6.32,10,8.44,6.44,8.59
CAAACTTGGTCAAGGTCAAAGTCGGTTTGTGCCA,4.61,4.38,2.94,3.8,0.689,4.46,2.73,3.77,1,2.73
ATATGTAGGTTAAGGGTTATTCAGGTTGGTTCGC,2.31,3.16,1.3,2.8,1.11,5.82,10.4,8.81,8.91,9.75
GCTTATAGGTAATACAAGGTGAAAGTCCGATTGT,0.773,2.61,0.251,0.934,-0.275,1.5,0.93,1.22,0.379,0.916
CTCGAAAGGTCGTGCTCCGGTGAGTATACCAAAC,5.22,3.95,0.167,3.33,0.24,4.95,2.82,4.07,0.826,2.65
TTTACAGGGTCAAAGGCCAGAGTACGAATGTCGA,6.76,5.85,2.22,4.87,1.18,6.03,8.6,7.65,6.04,7.79
CCAGACAGGTGAATGGTAACTCAGTCTGGTACGC,-0.448,-0.493,-0.271,-0.246,-0.723,0.129,0.419,0.128,-0.647,-0.216
CCTAGCAGGCCAAGGTCACTCAAGCATTTCGCTT,3.06,2.72,0.474,2.51,-0.42,3.34,1.14,2.44,-0.0507,1.65
CGTCAAAGTTCAACTAAGGTAGCGTAAAGCACGC,6.83,6.17,3.78,4.01,1.98,4.8,4.84,5.37,1.94,4.03
GCATATACGTAATACAAGGTGAAAGTCCGATTGT,0.409,0.28,0.383,0.441,0.0307,0.855,0.906,0.499,0.287,0.554
ACTATTAGTTGAGACGAGGGCAACCTATAGGTTG,0.678,0.287,-0.0979,0.142,0.336,0.29,0.636,-0.0542,0.31,-0.00139
CCTCGGAGGACAACAGGTGGTCAGAGCTGCCAGA,-0.329,-0.519,-0.443,-0.782,-1.09,-0.623,-0.311,-0.79,-1.45,-1.37
ACTATTAGTTGAGACGAGGGCAACCGCTAGGTTG,0.861,0.155,-0.0789,0.0826,-0.113,0.374,0.327,0.207,-0.122,0.0431
ATATGTAGGTTAAGGGTCATTCAGGTTGGTTCGC,5.11,5.05,3.62,4.41,1.4,6.68,11.5,9.78,10.3,11.1
TGAATGAGGTTAAAGATCAGTGAACGTGGCGTCG,3.15,2.41,-0.442,1.55,-0.0397,4.69,5.57,6.1,4.77,6.78
GCGACGGGGGCAAAGCAGGTTACCATAAGGTTGG,3.46,4.5,0.414,4.42,5.27,4,1.96,3.58,1.84,3.04
CCTAGTTGGTCAAGGTCACACGCGCTATAGGTAC,4.49,3.9,2.29,3.34,0.902,4.29,3.54,3.95,1.23,3.1
ACTAGCAGGCCAAGTTTGGATCACTCAAACAAAG,-0.476,-0.653,-0.239,-0.541,-0.521,-0.385,0.154,-0.662,-0.693,-0.835
AGAATTAGGTTATACGTAGATCAGGGAAGAAAGT,0.495,0.704,0.321,0.628,0.596,2.29,2.76,2.95,1.74,2.58
CAAACTAGTTCAAGGTCAAAGTCGGTTTGTGCCA,5.67,5.81,6.22,4.81,1.76,5.13,3.27,3.88,1.53,3.03
ACTACCAGGCCAAGGGTCACTCAAGATTAGTCCG,2.84,3.11,0.63,3.41,0.443,5.06,8.68,7.51,6.65,7.73

Sequence,PBM binding z-score [1],PBM binding z-score [2],PBM binding z-score [3],PBM binding z-score [4],PBM binding z-score [5],PBM binding z-score [6],PBM binding z-score [7],PBM binding z-score [8],PBM binding z-score [9],PBM binding z-score [10]
CCGACTGGGCCATAAGGTTACCATAAGCCAGCCC,0.273,1.84,-0.402,0.636,-0.941,1.4,1.57,2.48,0.644,2.05
ATCTCTAGGTAACAAGTTCAGTGGAAGAGAGGAC,0.589,0.744,0.58,0.666,0.823,1.47,1.7,1.79,0.967,1.71
CGTCCTAGGTCAATGCTAGGTCAGTGAAAGCATT,3.74,3.83,1.98,2.38,0.076,3.34,1.92,2.52,0.255,1.31
CCAGACAGGTGGGAAGGTAACTCAGCCTCGATTA,-0.208,-0.246,0.289,0.0174,-0.794,0.0187,0.131,-0.544,-0.249,-0.529
GCAGACAGGTGTAACGCAGGTAACTCAGGGTGGC,-0.697,-0.644,-1.09,-0.823,-1.61,-0.721,0.351,-0.525,-0.773,-0.582
CCCAGCAGGCCAGGGTCACTCAAGCATTTCGCTT,2.03,1.48,-0.513,1.61,-0.79,2.8,0.0881,0.885,-1.03,0.0104
ACATACAGGTGATGAAGGTAACTCAGGCTATCAT,0.328,0.419,0.233,0.198,-0.055,0.484,1.06,0.534,0.477,0.425
TGATTGAGGTTATAAGATCAGGGAACGTTGCAAA,1.58,1.48,-0.174,1.21,-0.195,2.46,0.965,1.78,0.689,1.56
ATCTCTAGGTAAAGATAGTTCAGAGAATGCAAAT,0.206,3.56,0.259,0.69,0.411,0.663,0.843,0.494,0.309,0.609
CAAACTAGGTCAATGTCAAAGTCGGTTTGTGCCA,3.38,2.45,0.407,1.97,0.714,4.9,7.78,6.44,4.27,6.04
ATACCAAGGTGATCGTGAGGTCGTTGAGACTAAC,1.86,1.27,0.536,0.968,0.251,1.55,0.356,0.352,-0.174,-0.0872
TCATATAGGTAAACAGGTAAAAGTCCGTAAGTTA,1.11,1.14,0.519,0.863,0.214,1.98,2.49,3.29,4.26,3.85
AGAATGAGGTTATTAAGATCAGGTAATTGCGGTC,1.7,1.73,0.77,1.33,0.187,2.49,1.38,1.96,0.716,1.09
AGAATTAGGTTACCAAAGATCAGGGAAACGCTTG,0.207,4.78,0.162,1.15,-0.0791,2.9,3.46,3.45,1.37,2.53
ACCGACAGGTGATGAAGGTAACTCAGGCTATCAT,-0.0834,-0.243,-0.257,-0.498,-0.393,0.179,0.492,-0.102,-0.173,-0.00846
CAAACTAGGTCCCGAAAGGTCAAAGTCGAATGAC,5.02,5.71,5.76,5.44,1.82,5.54,4.62,5.24,2.11,4.36
GCCCGGAGGACAAGGTCAGAGCTTTGTCCGTAGA,1.63,1.41,-0.287,1.05,-1.25,1.98,-0.107,0.592,-0.793,-0.158
CCTCGGAGGAGAACAGGAGGTCAGAGCTGCCAGA,1.12,1.8,1.57,1.43,-0.244,1.87,0.262,0.0579,-0.552,-0.216
GCTCGGAGGACATGGTCAGAGCTTTGTCCGTAGA,-0.823,-0.697,-0.873,-1.01,-1.56,-0.666,-0.763,-0.775,-1.35,-1.09
CCTCGGAGGACAGACGGTCAGAGCTGTCCGCTTT,-0.245,-0.454,-0.415,-1.1,-0.8,-0.791,-0.705,-1.01,-1.36,-0.797
TCGAGTAGGTTAGGGGCAGTCAGAATGGCGTCGA,0.232,0.211,-0.0968,0.86,-0.416,1.11,0.492,1.58,0.558,1.36
CAAACTAGGTCACCGGAAGGTCAAATTCCGCATG,6.25,6.28,5.9,5.82,1.95,6.06,9.94,8.01,6.22,7.81
